The list is not random: actives were taken first. Their share in the collection is about 2.8%.
PP5 primary: PP5 phosphatase inhibitors, primary screen, biochemical, fluorescence; Serine/threonine-protein phosphatase 5 (Homo sapiens), P53041; purified PP5c, OMFP substrate fluorescence; inhibition, % at 6.7 µM; hit rate 0.18% among 320,000;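 active means inhibition above the campaign's mean inhibition across all tested compounds plus 3 SD, cut at about 9.5% in these data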
Target sequence (P53041 whole entry, looked up): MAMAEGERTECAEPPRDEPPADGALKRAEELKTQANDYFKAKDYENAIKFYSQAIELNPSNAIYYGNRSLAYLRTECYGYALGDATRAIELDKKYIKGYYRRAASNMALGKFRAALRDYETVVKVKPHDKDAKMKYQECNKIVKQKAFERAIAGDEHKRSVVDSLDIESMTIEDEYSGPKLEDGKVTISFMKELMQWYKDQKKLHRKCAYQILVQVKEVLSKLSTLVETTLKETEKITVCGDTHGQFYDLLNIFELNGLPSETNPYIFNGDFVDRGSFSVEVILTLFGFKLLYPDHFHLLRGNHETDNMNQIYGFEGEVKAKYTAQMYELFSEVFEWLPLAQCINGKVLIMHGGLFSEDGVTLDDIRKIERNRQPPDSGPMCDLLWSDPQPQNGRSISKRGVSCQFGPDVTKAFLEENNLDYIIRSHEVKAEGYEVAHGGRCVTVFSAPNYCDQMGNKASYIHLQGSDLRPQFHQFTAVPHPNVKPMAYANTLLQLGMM
Exocytosis inh: LAMP-1 surface exposure blockers, TALL-104 cells – cell-based, flow cytometry, MLPCN library, primary screen. TALL-104 LAMP-1 surface exposure; cells stimulated with thapsigargin and PMA. inhibition, % at 10 µM. hit rate 0.66% among 360,000;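 active means inhibition above about 55%, limit read from the data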
IDE act: human IDE activators in live cells, primary screen, fluorescence polarization, HEK cells, FAbeta-B substrate. FAbeta-B cleavage; 0% vehicle, 100% cell-free pure enzyme wells. activation, % at 5.96 µM. hit rate 0.073% among 340,000. AID 493087, 2011;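 active means activation above the mean of all tested compounds plus 3 SD, set per screening campaign, cut at about 17% in these data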
SKKanGAS inh: S. pyogenes SKKanGAS growth inhibitors in kanamycin, primary screen, streptokinase expression inhibitor project, SKKanGAS strain, BacTiter-Glo luminescence; hit rate 1.3% among 300,000; 6 h; inhibition, % at 7.5 µM; AID 1662, 2009;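 active means mean replicate score, as percent of positive control median, at least 50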;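 further: strain carries kanamycin resistance gene driven by streptokinase promoter and grows in 40 µg/ml kanamycin; loss of luminescence reflects streptokinase promoter inhibition or plain growth inhibition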
PP1 counter: PP1-alpha phosphatase inhibitors, primary screen, counter-screen for PP5 inhibitor project, biochemical, fluorescence, OMFP substrate, single point | Serine/threonine-protein phosphatase PP1-alpha catalytic subunit (Homo sapiens), P62136 | purified PP1alpha | inhibition, % at 6.7 µM | hit rate 0.9% among 320,000 | AID 2235, 2010;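 active means inhibition above the mean inhibition of all tested compounds plus 3 SD, computed separately for each screening campaign, cut at about 15% in these data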
IDE inh: human IDE inhibitors in live cells, primary screen, fluorescence polarization, HEK cells, FAbetaB substrate; Insulin-degrading enzyme (Homo sapiens), P14735; FAbetaB cleavage; inhibition, % at 5.59 µM; hit rate 0.41% among 320,000;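 active means percent inhibition above the average of all tested compounds plus 3 SD, set per screening campaign, cut at about 16% in these data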;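 further: IDE supplied by intact live HEK cells; FP after avidin binding of uncleaved biotin substrate so inhibition keeps polarization high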
Each line names hits and unclear results; the compound was inactive in the other large screens.

Cn1c(O)c(/C=N/NC(=O)c2ccncc2)c(=O)[nH]c1=S	none (no result: IDE act)
CN1CCN(c2ccc([N+](=O)[O-])c3no[n+]([O-])c23)CC1	SKKanGAS inh 104
CCCCCCC(=O)N/N=C/c1c(O)n(CCCC)c(=S)[nH]c1=O	SKKanGAS inh 84
O=C1/C(=C\c2ccncc2)N2CCC1CC2	none (no result: IDE act)
COC(=O)C1=C(C(=O)OC)SC2(S1)C(C(=O)OC)=C(C(=O)OC)Sc1c2ssc1=O	Exocytosis inh 100 (no result: PP5 primary, SKKanGAS inh, PP1 counter, IDE inh)
C[C@@H]1CN([C@@H](C)CO)C(=O)CCCn2nncc2CO[C@H]1CN(C)C(=O)Oc1ccccc1	none (no result: PP5 primary, IDE act, SKKanGAS inh, PP1 counter, IDE inh)
Cc1cc(C)cc(N2C(=O)NC(=O)/C(=C/c3cccn3-c3ccc(Cl)cc3)C2=O)c1	none
O=C1NC(=O)N(Cc2ccc(F)cc2)C(=O)/C1=C/c1cccs1	Exocytosis inh 56
Cc1ccc2c(c1)=C/C(=C\c1c(O)[nH]c(=S)[nH]c1=O)C(=O)N=2	IDE inh 16 (no result: Exocytosis inh, IDE act)
Cc1ccc(/C=C2/C(=O)NC(=O)N(CCc3ccc(F)cc3)C2=O)s1	none
O=c1[nH]c2ccccc2n1C1CCN(C(c2cc3ccccc3o2)c2nnnn2-c2ccc3c(c2)OCCO3)CC1 (stereo not drawn)	none (no result: PP5 primary, IDE act, SKKanGAS inh, PP1 counter, IDE inh)
CCCCC/C=C\C/C=C\C/C=C\C/C=C\CCCC(=O)Nc1ccc(O)cc1	SKKanGAS inh 107 (no result: Exocytosis inh, IDE act)
Cc1ccc(N2C(=O)NC(=O)/C(=C\C=C\c3ccco3)C2=O)cc1	Exocytosis inh 90
Cc1nn(-c2ccccc2)c(Cl)c1C1C(C#N)=C(N)Oc2c1c(=O)oc1ccccc21 (stereo not drawn)	SKKanGAS inh 108
O=C1NC(=O)N(Cc2ccccc2Cl)C(=O)/C1=C/c1cccs1	none
COC(=O)C1=C(c2ccccc2OCc2ccccc2)C[C@@H]2CC[C@H]1N2C(=O)NCc1ccc(C(C)(C)C)cc1	PP1 counter 17 (no result: SKKanGAS inh)
C[C@]12CCC3C(CC[C@H]4C[C@@H](O)CC[C@]34C)C1CC[C@@H]2OC(=O)[C@H](N)CCCCN (stereo partly drawn)	none (no result: PP5 primary, SKKanGAS inh, PP1 counter)
CC(C)c1ccc(C(c2c(O)c3ccccc3oc2=O)c2c(O)c3ccccc3oc2=O)cc1	none (no result: PP5 primary, IDE act, SKKanGAS inh, PP1 counter, IDE inh)
O=C1NCN(c2ccccc2)C12CCN(C(c1ccnc3ccccc13)c1nnnn1C1CCCC1)CC2 (stereo not drawn)	none (no result: PP5 primary, IDE act, SKKanGAS inh, PP1 counter, IDE inh)
Cc1nc2c(=O)n(C)c(=O)nc-2n(C)n1	PP5 primary 11, SKKanGAS inh 78, PP1 counter 44
Cc1cccc(C)c1-n1nnnc1C(c1cccc2ccccc12)N1CCC2(CC1)C(=O)NCN2c1ccccc1 (stereo not drawn)	none (no result: PP5 primary, IDE act, SKKanGAS inh, PP1 counter, IDE inh)
COc1ccc(-c2ccc3c(c2)CN(C(=O)C(C)(C)C)Cc2cnnn2-3)cc1	none (no result: PP5 primary, IDE act, SKKanGAS inh, PP1 counter, IDE inh)
C[N+]1=C(/C=C/Nc2ccccc2)C(C)(C)c2ccccc21	none
O=C1NC(=O)N(CCc2ccc(F)cc2)C(=O)/C1=C\C=C\c1ccccc1	Exocytosis inh 66 (no result: PP5 primary, SKKanGAS inh, PP1 counter, IDE inh)
O=C1NC(=O)N(Cc2ccc(F)cc2)C(=O)/C1=C\c1ccoc1	IDE inh 17
Cc1nc(N2CCN(Cc3ccc4c(c3)OCO4)CC2)[nH]c(=O)c1C	none (no result: PP5 primary, PP1 counter, IDE inh)
Cc1ccc(N2C(=O)NC(=O)/C(=C\c3ccoc3)C2=O)cc1	IDE inh 20
Cc1ccc(C(O)(C(=O)OC(C)C)C(O)c2ccc(F)cc2)cc1 (stereo not drawn)	none (no result: PP5 primary, IDE act, SKKanGAS inh, PP1 counter, IDE inh)
CN1/C(=C\C=Nc2ccccc2)C(C)(C)c2ccccc21	none
CCCCn1c(=O)c(C(=O)NCc2ccncc2)c(O)c2ccccc21	SKKanGAS inh 58
CCCCn1c(=O)c(C(=O)NCc2ccccc2)c(O)c2ccccc21	SKKanGAS inh 76
OC(CNC1CCCCC1)C(F)(F)F (stereo not drawn)	IDE act 20
NS(=O)(=O)c1ccc(N=Cc2c(O)n(C3CCCCC3)c(=O)n(C3CCCCC3)c2=O)cc1	SKKanGAS inh 51
COC(=O)C1=C(c2ccc(F)cc2OCc2ccccc2)C[C@@H]2CC[C@H]1N2C(=O)NC1Cc2ccccc2C1	PP1 counter 17 (no result: SKKanGAS inh)
CN1/C(=C\C=C\C2=[N+](C)c3ccc4ccccc4c3C2(C)C)C(C)(C)c2ccccc21	PP5 primary 12, PP1 counter 36 (no result: Exocytosis inh, IDE act, SKKanGAS inh)
CCCCC(=O)N/N=C/c1c(O)n(CC)c(=S)[nH]c1=O	none
C/C(=N\NC(=O)c1ccccc1O)c1c(O)n(C2CCCCC2)c(=O)[nH]c1=O	SKKanGAS inh 50
Cc1ccc(/C=C2\C(=O)NC(=O)N(CCc3ccc(F)cc3)C2=O)s1	Exocytosis inh 92
CCN1/C(=C/C=C/C2=[N+](CC)c3ccccc3C2(C)C)C(C)(C)c2ccccc21	Exocytosis inh 69 (no result: PP5 primary, IDE act, SKKanGAS inh, PP1 counter, IDE inh)
CC(=O)OC1CCC2(C)C3CCC4(C)C(OC(C)=O)CCC4C3C(C)C2(O)C1 (stereo not drawn)	none (no result: PP5 primary, SKKanGAS inh, PP1 counter, IDE inh)
Cc1ccc(OP(=O)(Nc2cccc(C)c2)Oc2ccc(C)cc2)cc1	SKKanGAS inh 76
CCCCCn1c(=O)c(C(=O)NCc2ccc(Cl)cc2)c(O)c2ccccc21	none
O=C(c1cc2cc(F)ccc2[nH]1)N1CCC2(CC1)OCCO2	PP1 counter 17
O=C1/C(=C\c2ccc(Cl)c(Cl)c2)N2CCC1CC2	Exocytosis inh 94
COCCCNC(=O)c1c(NC(=O)c2ccco2)n(Cc2ccccc2)c2nc3ccccc3nc12	none
C[C@@H]1CN([C@H](C)CO)C(=O)c2c(c3ccccc3n2C)-c2ccccc2CO[C@H]1CN(C)Cc1ccc2c(c1)OCCN2C	none (no result: PP5 primary, IDE act, SKKanGAS inh, PP1 counter, IDE inh)
COCCNC(=O)c1c(NC(=O)c2ccc(Br)o2)n(Cc2ccccc2)c2nc3ccccc3nc12	SKKanGAS inh 61
CC(C)(C)c1ccc(O)c(N=Cc2c(O)ccc3ccccc23)c1	SKKanGAS inh 87
Cc1ccccc1CN1CCCN(Cc2ccc(Cl)cc2)S1(=O)=O	SKKanGAS inh 63
CCCCn1c(O)c(/C=N/NC(=O)c2ccncc2)c(=O)[nH]c1=S	SKKanGAS inh 106
CCCCn1c(=O)c(C(=O)NCc2ccco2)c(O)c2ccccc21	none
Cc1ccc(N2C(=O)NC(=O)/C(=C\C=C\c3ccco3)C2=O)cc1C	Exocytosis inh 59
CCCCn1c(=O)c(C(=O)NCc2ccccc2Cl)c(O)c2ccccc21	SKKanGAS inh 50
CC1(C)C(C(=O)N2CCN(c3ccc(Cl)cc3)CC2)C1(C)C	none
Cc1cccc(N2C(=O)NC(=O)/C(=C\c3cccn3-c3ccc(Cl)cc3)C2=O)c1	Exocytosis inh 73
O=c1oc2ccccc2c(O)c1C(c1ccc([N+](=O)[O-])cc1)c1c(O)c2ccccc2oc1=O	SKKanGAS inh 62 (no result: PP5 primary, PP1 counter, IDE inh)
Cc1cccc(OP(=O)(Nc2cccnc2)Oc2cccc(C)c2)c1	none
